In PubChem BioAssay:
Activity calls are given as the source filed them.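 Rule for the calls, unless noted: active = compounds lowering colon cancer cell viability after pretreatment blocking the GSK3B kinase; inactive = the rest.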

Key:
[1] = stimulators of nuclear beta-catenin in C2C12, primary screen, imaging, WNT3A-conditioned medium, mouse C2C12, NPC library (AID 1117326; in the data active = nuclear beta-catenin stimulation mostly above about 4.2%, no sharp cut-off; inactive = mostly below about 10%; note: reference of the scale not given here); conditions: stronger effect = higher value
[2] = stimulators of insulin release from INS-1E, primary screen, cell-based, 5 mM glucose, NPC library (AID 1117329;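 active = compound raises insulin release from rat beta cells at 5 mM glucose, no numeric limit stated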; note: reference of the scale not given here); conditions: rat INS-1E insulin secretion, at 10 µM, stronger effect = higher value
[3] = growth inhibition of GSK3B-pretreated HCT116 cells – cell-based, CellTiter-Glo, 0.2 to 20 µM (AID 1117336); conditions: HCT116 viability after GSK3B inhibitor, at 20 µM, stronger effect = higher value
[4] = inhibition of endothelial tube formation, primary screen, imaging, VEGF stimulated, CD31 staining, tube area, NPC library (AID 1117340;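 active = compound that reduces growth-factor-driven endothelial tube area in a mixed cell culture, no cutoff stated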); conditions: VEGF-stimulated ADSC/ECFC co-culture, at 10 µM, stronger effect = higher value
[5] = glucagon-like peptide 1 release enhancers, primary assay, NCI-H716 cell line, NPC library (AID 1117341;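 active = compound raises GLP1 secretion from the human gut endocrine cells, with no numeric limit stated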; note: reference of the scale not given here); conditions: NCI-H716 cells, at 10 µM, stronger effect = higher value
[6] = HCT116 colon cancer cell growth inhibition, primary screen, CellTiter-Glo luminescence, NPC library (AID 1117342;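 active = compounds that lower survival of HCT116 colon cancer cells in the luminescence readout, no numeric limit stated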); conditions: at 20 µM (top of the series)
[7] = CellTiter-Glo luminescent readout of SW480 viability loss, NPC library primary (AID 1117343;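 active = compounds that lower viability of the colon cancer cells in the luminescence readout, with no numeric limit stated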); conditions: CellTiter-Glo luminescence; at 20 µM (top of the series)
[8] = decreased DLD-1 cellular survival, CellTiter-Glo luminescent readout, NPC compound collection, primary HTS (AID 1117346;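 active = compounds that lower survival of DLD-1 colon cancer cells in the luminescence readout, no cutoff given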); conditions: DLD-1 viability, CellTiter-Glo luminescence; at 20 µM (top of the series)
[9] = molecular target: 6-phosphogluconate dehydrogenase, decarboxylating (Homo sapiens) (UniProt P52209); assay: 6PGD enzyme inhibitors, primary screen, biochemical, human, recombinant enzyme, NADPH absorbance (AID 1159550;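 active = at least 20% inhibition of 6-phosphogluconate dehydrogenase activity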); conditions: recombinant 6PGD, NADPH absorbance 341 nm; at 10 µM; stronger effect = higher value
Sequence of 6-phosphogluconate dehydrogenase, decarboxylating (Homo sapiens) (P52209 whole entry, looked up): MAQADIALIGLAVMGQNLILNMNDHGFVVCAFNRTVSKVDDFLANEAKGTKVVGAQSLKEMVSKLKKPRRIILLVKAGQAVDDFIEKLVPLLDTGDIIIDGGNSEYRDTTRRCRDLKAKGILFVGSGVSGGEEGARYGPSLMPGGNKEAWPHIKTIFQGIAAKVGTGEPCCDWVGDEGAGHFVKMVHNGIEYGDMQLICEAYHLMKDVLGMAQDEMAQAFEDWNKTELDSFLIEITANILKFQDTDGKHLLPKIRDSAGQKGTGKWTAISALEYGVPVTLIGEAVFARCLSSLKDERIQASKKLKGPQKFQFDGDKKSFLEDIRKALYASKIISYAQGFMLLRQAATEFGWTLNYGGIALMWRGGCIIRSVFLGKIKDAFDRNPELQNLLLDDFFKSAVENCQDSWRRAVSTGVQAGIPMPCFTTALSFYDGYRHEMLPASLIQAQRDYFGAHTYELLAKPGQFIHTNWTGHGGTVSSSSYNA

| SMILES | nuclear beta-catenin stimulation ([1]; at 10 µM) | nuclear beta-catenin stimulation ([1]; stimulation, at 2 µM) | insulin secretion stimulation [2] | viability decrease [3] | tube area decrease [4] | GLP1 secretion stimulation [5] | inhibition of viability [6] | viability decrease (inhibition) [7] | viability decrease (inhibition) [8] | inhibition [9] |
| --- | --- | --- | --- | --- | --- | --- | --- | --- | --- | --- |
| Cc1cc(NC(=O)C2=C(O)c3ccccc3S(=O)(=O)N2C)no1 | 4% (inactive) | 1.7% | -1.3% (inactive) | -24.5% (inactive) | 14.8% (inactive) | -2.4% (inactive) | 4.6% (inactive) | -6% (inactive) | -7.2% (inactive) | 0.485% (inactive) |
| Cc1c(C(=O)O)c(O)cc2c1C(=O)c1c(O)c([C@@H]3O[C@H](CO)[C@@H](O)[C@H](O)[C@H]3O)c(O)c(O)c1C2=O | 0% (inactive) | 0.8% | 4.4% (inactive) | 46.7% (inactive) | 24.4% (inactive) | -1.7% (inactive) | 35% (inactive) | 53.2% (active) | 34.5% (inactive) | -2.65% (inactive) |
| CC(=O)Oc1c(C)c(C)c2c(c1C)CC[C@@](C)(CCC[C@H](C)CCC[C@H](C)CCCC(C)C)O2 | 1.7% (inactive) | 2% | 0.3% (inactive) | -9.9% (inactive) | -15.2% (inactive) | 1.2% (inactive) | 1.13% (inactive) | -13.6% (inactive) | -19.7% (inactive) | 14% (inactive) |
| O=C1C(=O)c2ccccc2C(O)=C1C1CCC(c2ccc(Cl)cc2)CC1 (stereo not given) | 2.2% (inactive) | -1% | 1.1% (inactive) | 96.3% (active) | 69.9% (active) | 1.4% (inactive) | 97.1% (active) | 144% (active) | 99% (active) | 5.16% (inactive) |
| CC/C(=C(/CC)c1ccc(O)cc1)c1ccc(O)cc1 | 21.1% (inactive) | -0.2% | 0.8% (inactive) | 90.8% (active) | 20.8% (inactive) | 16.6% (inactive) | 94.3% (active) | 97.7% (active) | 98.4% (active) | 8.9% (inactive) |
| Oc1cc(O)c2c(c1)O[C@H](c1ccc(O)c(O)c1)[C@H](O)C2 | -1.4% (inactive) | 1.2% | -0.7% (inactive) | 14.4% (inactive) | -6.6% (inactive) | -3.1% (inactive) | 1.73% (inactive) | -72.1% (inactive) | -2% (inactive) | -5.84% (inactive) |
| CC1CCc2cc(F)cc3c(=O)c(C(=O)O)cn1c23 (stereo not given) | 3.1% (inactive) | -1.1% | 1.1% (inactive) | -105% (inactive) | 3.3% (inactive) | -1.9% (inactive) | 19.6% (inactive) | 51.1% (active) | -6.7% (inactive) | 2.78% (inactive) |
| CN1CCOC(c2ccccc2)c2ccccc2C1 (stereo not given) | -0.7% (inactive) | -1.3% | 1.8% (inactive) | -52.9% (inactive) | 0.9% (inactive) | 4% (inactive) | 12.4% (inactive) | 40.1% (inactive) | -7.2% (inactive) | 5.09% (inactive) |
| O=C(CCCN1CCN(c2ccccn2)CC1)c1ccc(F)cc1 | 0.1% (inactive) | -1% | 7.45% (inactive) | 31.5% (inactive) | -12.3% (inactive) | -0.3% (inactive) | 51% (active) | 11.4% (inactive) | 20.2% (inactive) | 1.29% (inactive) |
| CCOc1ccc(NC(C)=O)cc1 | -0.6% (inactive) | -0.9% | -2.2% (inactive) | -4.8% (inactive) | -16.7% (inactive) | 4.4% (inactive) | -24.5% (inactive) | 104% (active) | -6.2% (inactive) | 5.26% (inactive) |
| CS(=O)(=O)c1ccc([C@@H](O)[C@@H](CO)NC(=O)C(Cl)Cl)cc1 | 2.7% (inactive) | 2.3% | 1% (inactive) | -30.5% (inactive) | 42.1% (active) | 0.4% (inactive) | 2% (inactive) | -9.6% (inactive) | -4% (inactive) | -8.02% (inactive) |
| Nc1ccc(C(=O)O)c(O)c1 | 0.9% (inactive) | 1.5% | 0.1% (inactive) | -46.6% (inactive) | 15.9% (inactive) | -6% (inactive) | -12.6% (inactive) | 12.5% (inactive) | -27.1% (inactive) | 6.71% (inactive) |
| COC(=O)[C@@H](N)CS | -1.4% (inactive) | 2.3% | 1.6% (inactive) | -1.8% (inactive) | -0.7% (inactive) | 4.1% (inactive) | 3.2% (inactive) | 17.6% (inactive) | 23.2% (active) | 3.23% (inactive) |
| O=C1O[C@H](CO)[C@@H](O)[C@H](O)[C@H]1O | -1.1% (inactive) | 1% | 1.8% (inactive) | -0.7% (inactive) | -3.8% (inactive) | -2.6% (inactive) | 14.6% (inactive) | 31.1% (inactive) | 20% (inactive) | -9.11% (inactive) |
| Cc1cc(-c2ccccc2)nnc1NCCN1CCOCC1 | 1.4% (inactive) | 0.5% | -1.9% (inactive) | -42.6% (inactive) | 6.8% (inactive) | 0.4% (inactive) | 6.4% (inactive) | 12.4% (inactive) | -6.5% (inactive) | 3.56% (inactive) |
